Test results published in article PMC4081100, “A DNA-binding-site landscape and regulatory network analysis for NAC transcription factors in Arabidopsis thaliana”.

Key:
Assay in all cases: universal protein binding microarray (PBM); transcription factors of Arabidopsis thaliana; high values mean tight binding
Details in all cases: protein: recombinant; tags: GST; chain copies: 2; dsDNA, one strand shown
GST-ANAC092(1-176) = molecular target: T1, GST-ANAC092(1-176) (Arabidopsis thaliana, UniProt Q9FKA0 1-176)
T1 sequence: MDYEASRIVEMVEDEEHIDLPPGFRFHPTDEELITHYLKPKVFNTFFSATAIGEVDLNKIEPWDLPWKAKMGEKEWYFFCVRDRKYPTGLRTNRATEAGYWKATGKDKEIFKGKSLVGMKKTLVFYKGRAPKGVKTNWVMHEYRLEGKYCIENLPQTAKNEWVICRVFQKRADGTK
Procedure, shortened: (§1)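 Protein amounts were determined by A280 or anti-GST western blot after glutathione–Sepharose 4B purification of GST-tagged proteins induced in cells, with zinc acetate included for zinc-finger proteins. Duplicate runs at 200 to 500 nM final were done on custom all-10-mer Agilent 4 × 180K arrays made double-stranded by primer extension. The normalised enrichment score (E-score) over gapped and ungapped 8-mers is the measure of binding.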

GST-NTL6(1-168) = GST-NTL6(1-168) (Arabidopsis thaliana, UniProt Q9SCK6 1-168)
Procedure, shortened: as §1

GST-ANAC019 NAC domain = molecular target: T2, GST-ANAC019 NAC domain (Arabidopsis thaliana, UniProt Q9C932 14-162)
T2 sequence: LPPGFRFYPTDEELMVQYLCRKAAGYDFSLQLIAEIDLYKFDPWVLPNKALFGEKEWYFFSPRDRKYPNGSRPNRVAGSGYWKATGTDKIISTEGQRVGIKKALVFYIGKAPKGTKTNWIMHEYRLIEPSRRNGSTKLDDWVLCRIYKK
Procedure, shortened: as §1

GST-ANAC055(1-171) = molecular target: T3, GST-ANAC055(1-171) (Arabidopsis thaliana, UniProt Q9LDY8 1-171)
T3 sequence: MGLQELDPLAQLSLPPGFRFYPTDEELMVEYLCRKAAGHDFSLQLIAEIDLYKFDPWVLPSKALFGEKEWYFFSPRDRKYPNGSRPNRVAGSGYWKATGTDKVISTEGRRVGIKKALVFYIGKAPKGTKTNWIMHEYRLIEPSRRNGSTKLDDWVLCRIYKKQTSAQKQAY
Procedure, shortened: as §1

GST-ATAF1 NAC domain = molecular target: T4, GST-ATAF1 NAC domain (Arabidopsis thaliana, UniProt Q39013 7-158)
T4 sequence: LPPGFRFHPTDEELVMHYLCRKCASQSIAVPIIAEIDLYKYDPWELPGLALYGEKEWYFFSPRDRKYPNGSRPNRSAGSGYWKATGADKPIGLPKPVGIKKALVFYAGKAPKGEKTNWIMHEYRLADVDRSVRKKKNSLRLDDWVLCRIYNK
Procedure, shortened: as §1

[1] = molecular target: T5, GST-ANAC092(1-285) full length (Arabidopsis thaliana, UniProt Q9FKA0 1-285)
T5 sequence: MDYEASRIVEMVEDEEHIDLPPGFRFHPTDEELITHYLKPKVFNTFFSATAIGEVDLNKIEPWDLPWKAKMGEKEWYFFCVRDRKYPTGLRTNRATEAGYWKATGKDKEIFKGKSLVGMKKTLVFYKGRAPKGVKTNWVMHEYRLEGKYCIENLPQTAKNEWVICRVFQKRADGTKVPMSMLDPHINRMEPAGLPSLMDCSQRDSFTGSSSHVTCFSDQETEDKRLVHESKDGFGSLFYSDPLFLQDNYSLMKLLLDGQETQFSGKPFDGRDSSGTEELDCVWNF
Procedure, shortened: as §1

GST-NAP(1-166) = molecular target: T6, GST-NAP(1-166) (Arabidopsis thaliana, UniProt O49255 1-166)
T6 sequence: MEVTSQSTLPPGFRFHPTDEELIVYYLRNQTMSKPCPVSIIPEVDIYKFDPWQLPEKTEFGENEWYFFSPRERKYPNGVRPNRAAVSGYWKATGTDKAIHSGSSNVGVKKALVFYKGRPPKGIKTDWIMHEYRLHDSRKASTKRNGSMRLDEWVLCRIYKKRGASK
Procedure, shortened: as §1

GST-NST2(1-184) = molecular target: T7, GST-NST2(1-184) (Arabidopsis thaliana, UniProt Q9M274 1-184)
T7 sequence: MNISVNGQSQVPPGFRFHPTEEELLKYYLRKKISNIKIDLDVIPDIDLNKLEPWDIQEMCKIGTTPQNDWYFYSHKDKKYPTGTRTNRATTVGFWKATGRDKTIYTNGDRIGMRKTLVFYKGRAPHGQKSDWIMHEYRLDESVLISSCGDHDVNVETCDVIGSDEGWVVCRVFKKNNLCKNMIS
Procedure, shortened: as §1

GST-NTL8 NAC domain = molecular target: T8, GST-NTL8 NAC domain (Arabidopsis thaliana, UniProt Q9XIN7 14-156)
T8 sequence: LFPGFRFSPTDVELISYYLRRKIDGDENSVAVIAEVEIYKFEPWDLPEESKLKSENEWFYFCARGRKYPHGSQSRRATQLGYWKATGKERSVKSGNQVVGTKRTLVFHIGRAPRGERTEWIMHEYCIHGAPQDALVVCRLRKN
Procedure, shortened: as §1

GST-SND1(1-203) = molecular target: T9, GST-SND1(1-203) (Arabidopsis thaliana, UniProt Q9LPI7 1-203)
T9 sequence: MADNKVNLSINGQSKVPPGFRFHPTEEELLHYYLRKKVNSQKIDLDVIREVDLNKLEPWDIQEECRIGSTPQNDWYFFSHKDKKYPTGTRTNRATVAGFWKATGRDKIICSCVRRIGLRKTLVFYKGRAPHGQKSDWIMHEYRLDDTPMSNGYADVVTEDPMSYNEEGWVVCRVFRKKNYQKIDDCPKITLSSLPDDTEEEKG
Procedure, shortened: as §1

GST-VND3 NAC domain = molecular target: T10, GST-VND3 NAC domain (Arabidopsis thaliana, UniProt Q9FH59 12-162)
T10 sequence: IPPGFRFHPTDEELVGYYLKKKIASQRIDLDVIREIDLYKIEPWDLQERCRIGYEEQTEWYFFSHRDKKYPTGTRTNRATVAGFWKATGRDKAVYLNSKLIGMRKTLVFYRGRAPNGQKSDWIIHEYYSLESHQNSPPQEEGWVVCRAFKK
Procedure, shortened: as §1

GST-VND7 NAC domain = molecular target: T11, GST-VND7 NAC domain (Arabidopsis thaliana, UniProt Q9C8W9 9-158)
T11 sequence: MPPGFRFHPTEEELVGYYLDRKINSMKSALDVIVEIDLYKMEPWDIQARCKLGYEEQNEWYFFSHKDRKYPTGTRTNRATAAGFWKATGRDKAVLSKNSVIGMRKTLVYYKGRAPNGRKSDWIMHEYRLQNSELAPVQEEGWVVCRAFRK
Procedure, shortened: as §1

Sequence of GST-NTL6(1-168) (Q9SCK6 1-168): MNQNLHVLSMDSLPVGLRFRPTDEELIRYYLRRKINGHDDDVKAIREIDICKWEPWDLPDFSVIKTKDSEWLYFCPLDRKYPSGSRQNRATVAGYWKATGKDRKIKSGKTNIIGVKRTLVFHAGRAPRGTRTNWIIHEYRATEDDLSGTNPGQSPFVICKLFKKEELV

CACGTTTC
binding signal (GST-ANAC092(1-176)): 0.424 E-score
binding signal (GST-NTL6(1-168)): 0.107 E-score
binding signal (GST-ANAC019 NAC domain): 0.381 E-score
binding signal (GST-ANAC055(1-171)): 0.375 E-score
binding signal (GST-ATAF1 NAC domain): 0.383 E-score
binding signal [1]: 0.432 E-score
binding signal (GST-NAP(1-166)): 0.332 E-score
binding signal (GST-NST2(1-184)): 0.286 E-score
binding signal (GST-NTL8 NAC domain): 0.217 E-score
binding signal (GST-SND1(1-203)): 0.299 E-score
binding signal (GST-VND3 NAC domain): 0.262 E-score
binding signal (GST-VND7 NAC domain): 0.298 E-score

TAAGTTAA
binding signal (GST-ANAC092(1-176)): 0.191 E-score
binding signal (GST-NTL6(1-168)): 0.418 E-score
binding signal (GST-ANAC019 NAC domain): 0.132 E-score
binding signal (GST-ANAC055(1-171)): 0.0747 E-score
binding signal (GST-ATAF1 NAC domain): 0.157 E-score
binding signal [1]: 0.3 E-score
binding signal (GST-NST2(1-184)): 0.184 E-score
binding signal (GST-SND1(1-203)): 0.297 E-score
binding signal (GST-VND3 NAC domain): 0.188 E-score
binding signal (GST-VND7 NAC domain): 0.0557 E-score

GTTTCGTA
binding signal (GST-ANAC092(1-176)): 0.375 E-score
binding signal (GST-NTL6(1-168)): 0.0501 E-score
binding signal (GST-ANAC019 NAC domain): 0.0919 E-score
binding signal (GST-ANAC055(1-171)): 0.15 E-score
binding signal (GST-ATAF1 NAC domain): 0.173 E-score
binding signal [1]: 0.405 E-score
binding signal (GST-NAP(1-166)): 0.185 E-score
binding signal (GST-NST2(1-184)): 0.163 E-score
binding signal (GST-NTL8 NAC domain): 0.0561 E-score
binding signal (GST-SND1(1-203)): 0.318 E-score
binding signal (GST-VND3 NAC domain): 0.293 E-score
binding signal (GST-VND7 NAC domain): 0.124 E-score

ATTCCTTA
binding signal (GST-ANAC092(1-176)): 0.103 E-score
binding signal (GST-NTL6(1-168)): 0.486 E-score
binding signal (GST-ANAC019 NAC domain): 0.0942 E-score
binding signal (GST-ANAC055(1-171)): 0.114 E-score
binding signal (GST-ATAF1 NAC domain): 0.126 E-score
binding signal [1]: 0.115 E-score
binding signal (GST-NST2(1-184)): 0.224 E-score
binding signal (GST-NTL8 NAC domain): 0.237 E-score
binding signal (GST-SND1(1-203)): 0.306 E-score
binding signal (GST-VND3 NAC domain): 0.0907 E-score
binding signal (GST-VND7 NAC domain): 0.064 E-score

GTTACGTA
binding signal (GST-ANAC092(1-176)): 0.463 E-score
binding signal (GST-NTL6(1-168)): 0.214 E-score
binding signal (GST-ANAC019 NAC domain): 0.482 E-score
binding signal (GST-ANAC055(1-171)): 0.473 E-score
binding signal (GST-ATAF1 NAC domain): 0.463 E-score
binding signal [1]: 0.456 E-score
binding signal (GST-NAP(1-166)): 0.483 E-score
binding signal (GST-NST2(1-184)): 0.337 E-score
binding signal (GST-NTL8 NAC domain): 0.319 E-score
binding signal (GST-SND1(1-203)): 0.442 E-score
binding signal (GST-VND3 NAC domain): 0.471 E-score
binding signal (GST-VND7 NAC domain): 0.477 E-score

CACGCAAA
binding signal (GST-ANAC092(1-176)): 0.487 E-score
binding signal (GST-NTL6(1-168)): 0.107 E-score
binding signal (GST-ANAC019 NAC domain): 0.421 E-score
binding signal (GST-ANAC055(1-171)): 0.348 E-score
binding signal (GST-ATAF1 NAC domain): 0.292 E-score
binding signal [1]: 0.486 E-score
binding signal (GST-NAP(1-166)): 0.385 E-score
binding signal (GST-NST2(1-184)): 0.389 E-score
binding signal (GST-NTL8 NAC domain): 0.0878 E-score
binding signal (GST-SND1(1-203)): 0.426 E-score
binding signal (GST-VND3 NAC domain): 0.396 E-score
binding signal (GST-VND7 NAC domain): 0.419 E-score

ACGTAACA
binding signal (GST-ANAC092(1-176)): 0.438 E-score
binding signal (GST-NTL6(1-168)): 0.133 E-score
binding signal (GST-ANAC019 NAC domain): 0.389 E-score
binding signal (GST-ANAC055(1-171)): 0.413 E-score
binding signal (GST-ATAF1 NAC domain): 0.365 E-score
binding signal [1]: 0.426 E-score
binding signal (GST-NAP(1-166)): 0.417 E-score
binding signal (GST-NST2(1-184)): 0.345 E-score
binding signal (GST-NTL8 NAC domain): 0.205 E-score
binding signal (GST-SND1(1-203)): 0.409 E-score
binding signal (GST-VND3 NAC domain): 0.41 E-score
binding signal (GST-VND7 NAC domain): 0.419 E-score
